As a reminder, the Kd is the constant that tells how readily two partners part at equilibrium. High values mean lower affinity, low ones higher affinity.

Here are results for 22 compounds from paper PMC5540273 (PLoS ONE, 2017).
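Also: kd values determined as follow-up on hits from a single-replicate KINOMEscan panel screen.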

One experiment relates to T1, PIP5K2C.
T1 construct: gene PIP4K2C
`CS(=O)(=O)Cc1ccc(Nc2nccc(-c3c(-c4cccc(NC(=O)C5CCCCC5)c4)nn4ncccc34)n2)cc1` [GSK350559] had a dissociation constant (Kd) of 0.06 µM.

`CC(=O)c1c(C)c2cnc(Nc3ccn(C)n3)nc2n(C2CCCC2)c1=O` displayed a Kd of 0.11 µM.

Consider `Nc1nccc(-c2c(-c3ccc(F)cc3)ncn2C2CCN(Cc3ccccc3)CC2)n1` [SB-219980], for which the affinity, expressed as Kd, was 0.093 µM.

The next experiment relates to PRKD3.
Regarding `CS(=O)(=O)CCNCc1nc(-c2ccc3ncnc(Nc4ccc(OCc5ccccc5)c(Cl)c4)c3c2)cs1.Cl` [GW582764], the Kd is above 10 µM.

`Cc1ccccc1-c1cc(-c2c[nH]nc2-c2ccccn2)ccn1` [GW680061]: the Kd is above 10 µM.

For the compound `COC(=O)C(Cc1ccccc1)NC(=O)NC1CCN(c2ccnc(Nc3ccc(F)cc3)n2)C1` (centres unmarked) [GSK1379714], the dissociation constant (Kd) is above 10 µM.

`COc1ccc(Nc2nccc(N3CCC(NC(=O)c4cc5ccccc5s4)C3)n2)cc1` (centres unmarked) [GSK1379738] returned a Kd above 10 µM.

For the compound `FC(F)(F)c1ccccc1-c1cc(-c2c[nH]nc2-c2ccccn2)ccn1` [GW679396], the Kd was above 10 µM.

`COc1cccc(C2=C(Nc3cc(Cl)c(O)c(Cl)c3)C(=O)NC2=O)c1` [SB-390767] returned a Kd above 10 µM.

`COc1ccc(Nc2nccc(-c3ccc(NC(=O)c4cc5cc(F)ccc5[nH]4)cc3)n2)cc1` [GSK1229496] gave a Kd above 10 µM.

The test system of another experiment is PRKG2.
Take `Cn1cncc1C(=O)NC1CCN(c2ccnc(Nc3ccc(F)cc3)n2)C1` (centres unmarked) [GSK1379717]: the Kd was above 10 µM.

With `COc1ccc(Nc2nccc(N3CCC(NC(=O)C(C)c4ccc(Cl)cc4)C3)n2)cc1` (centres unmarked) [GSK1379735], the dissociation constant Kd was above 10 µM.

Turning to `CNC(=O)c1ccc(C)c(-n2c(C)cc(OCc3ccc(F)cc3F)c(Br)c2=O)c1`, the Kd is above 10 µM.

For `CNc1cc(-c2ccc3c(N)n[nH]c3c2)nc(N)n1` [GSK2224810], the Kd worked out at 0.039 µM.

In turn, `NS(=O)(=O)c1cccc(N/C=C2\C(=O)Nc3ccc(S(=O)(=O)Cc4c(Cl)cccc4Cl)cc32)c1` [GSK398099] came in with a Kd above 10 µM.

Take `CC[C@@H]1CO[C@H](C(=O)Nc2ccccc2)CN1c1cc(-c2ccc3c(N)n[nH]c3c2)nc(NC)n1` [GSK2376236]: the dissociation constant Kd turned out to be 0.4 µM.

`Cn1cnc2c(N)ncnc21` [SKF-97623] came in with a Kd above 10 µM.

In the case of `Cc1c(Cn2c(C)c(C)n3c(=O)cc(N4CCOCC4)nc23)cccc1C(F)(F)F` [GSK2328680], the Kd is above 10 µM.

As to `Cn1cncc1-c1cc2c(Nc3ccc(OCc4ccccc4)cc3)ncnc2cn1` [GW281179], binding was put at a Kd of 3.3 µM.

Another experiment concerns RIOK1.
`Nc1cccc(-c2ccc3c(N)n[nH]c3c2)n1` [GSK2192730] yielded a Kd of 0.39 µM.

Turning to `CNc1cc(-c2ccc3c(N)n[nH]c3c2)nc(N)n1` [GSK2224810], the affinity, expressed as Kd, was 1.1 µM.

Consider `CC(C)c1cc(-c2ccc3c(N)n[nH]c3c2)nc(N)n1` [GSK2250882], for which the Kd worked out at 0.58 µM.

On to `O=C(Nc1n[nH]c2cc(-c3ccsc3)ccc12)C1CC1` [SB-732932], for which the Kd is 0.18 µM.
